Results filed as inconclusive are left out. Calls of active or inactive are those of the source. Calls come from the whole dose curve; as a rule, active = well fitted activation curve with a large enough effect; inconclusive = small, poorly fitted or top-dose-only effect, or another doubt; inactive = no such curve, though single readings can be large or run the other way.
biological target: Rap guanine nucleotide exchange factor 3 (Homo sapiens) (UniProt O95398); test: Counterscreen qHTS for agonist of cAMP-regulated guanine nucleotide exchange factor 3 (EPAC1) (AID 1645889); settings: EPAC1 Rap1B-BODIPY-GDP exchange, fluorescence; series mostly up to 154 µM; activation: at the top concentration; note: nearly all actives have a fitted effect of over 40% in size; for activation: % of control where 0% means no effect
Description: Assay Provider (PI): Xiaodong Cheng Ph.D. The University of Texas Medical Branch, […], TX MLPCN Grant: NS066510 In multi-cellular eukaryotic organisms, the effects of cAMP are transduced by two ubiquitously-expressed intracellular cAMP receptors, the classic protein kinase A/cAMP-dependent protein kinase (PKA/cAPK) and the more recently discovered exchange protein directly activated by cAMP/cAMP-regulated guanine nucleotide exchange factor (EPAC/cAMP-GEF). Both PKA and EPAC are ubiquitously expressed in all tissues, and an increase in intracellular cAMP levels will lead to the activation of both PKA and EPAC. Therefore, careful dissections of the individual role and relative contribution of EPAC and PKA within the overall cAMP signaling in various model systems are critical for further elucidating the mechanism of cAMP signaling. To date no EPAC-specific antagonists and agonist, as well as isoform-specific agonists have been reported, and developing EPAC-specific pharmacological probes to determine the physiological functions that EPAC play in the overall cAMP-mediated signaling remains a major challenge within the research field. Furthermore, identified regulators of EPAC may lead to new mechanism-based therapeutic strategies specifically targeting the EPAC / cAMP-signaling components as EPAC has been implicated to play important roles in major human pathological conditions such as diabetes, heart disease, and cancer. This qHTS will be used to screen the Molecular Libraries Small Molecule Repository (MLSMR) as a concentration-titration series using the NCGC unique quantitative screening (qHTS) platform to find activators for EPAC1. In addition, this assay will also be used as a counterscreen for the EPAC2 qHTS. This fluorescent based assay is developed and validated for EPAC1 that measures exchange using EPAC effector Rap1 complex with BODIPY-GDP, a GDP analog with a tethered fluorophores. Activators are identified by monitoring the change in fluorescence signal as the exchanged free BODIPY-GDP has a reduced fluorescence compared to Rap1-bound BODIPY-GDP. Increase in signal (activation) is the desired outcome for the EPAC1 agonist while no activity in this assay is desired for the EPAC2 agonist counterscreen. Reference: [1] de Rooij, J., Zwartkruis, F. J., Verheijen, M. H., Cool, R. H., Nijman, S. M., Wittinghofer, A., and Bos, J.L. (1998) Nature 396, 474-477. Kawasaki, H., Springett, G. M., Mochizuki, N., Toki, S., Nakaya, M., Matsuda, M., Housman, D. E., and Graybiel, A. M. (1998) Science 282, 2275-2279.
EPAC1 Counterscreen PROTOCOL TABLE SEQUENCE No. (e.g., 1, 2, 3, etc.); […] (e.g., Cells, Incubation, Reagent, etc.); VALUE and DESCRIPTION. 1. Reagent. 3 uL. [1x] 250 nM Rap1B-BODIPY-GDP, and 50 uM GDP. 2a. Compound. 23 nL. Control 6,572 uM cAMP (working concentration). 2b, 2c. Compound. 23 nL. Control activator and inhibitor; 234 - 30,000 uM cAMP and 16.4 - 10,000 uM. 2d. Compound. 46 nL. MLSMR follow-up library; 0.64 - 10,000 uM. 3. Time. 15 sec, 1000rpm. Centrifuge. 4. Time. 5 min. Incubation at room temperature. 5. Detector. Fluorescence. (Read 1), Ex/Em = 480 nm / 540 nm. 6. Time. 30 min. Incubation at room temperature. 7. Detector. Fluorescence. (Read 2), Ex/Em = 480 nm/ 540 nm. 8. Reagent. 1uL. Dispense either [4x] 10 uM cAMP or buffer. 9. Time. 15 sec, 1000 rpm. Centrifuge. 10. Time. 5 min. Incubation at room temperature. 11. Detector. Fluorescence. (Read 3), Ex/Em = 480 nm / 540 nm. 12. Time. 30 min. Incubation at room temperature. 13. Detector. Fluorescence. (Read 4), Ex/Em = 480 nm / 540 nm. NOTES (numbers refer to Sequence numbers above; values are from representative experiments) 1. Medium-binding black solid-bottom Greiner plates (789176-F). Dispense 3 uL of [1x] 250 nM Rap1B-BODIPY-GDP, and 50 uM GDP into columns 1 to 48. 2a. Control compound cAMP (6,572 uM, column 3, rows 1 to 32) single pin-transferred for a [final] of 50 uM. 2b. […]
Potency is the fitted concentration of half-maximal effect.

| SMILES | activation | Potency |
| --- | --- | --- |
| CC(=O)CCc1oc2ccccc2c1-c1ccccc1 | -0.404% [at 30.8 µM] (inactive) |  |
| Cc1ccc(OCCn2c(=O)n(C)c3ccccc32)cc1 | 0.382% (inactive) |  |
| COc1cccc(/C=N/Nc2ccc(S(=O)(=O)Nc3ccccc3C(=O)O)cc2[N+](=O)[O-])c1O | 20% [at 30.8 µM] (inactive) |  |
| COc1ccc(Br)cc1/C=N/Nc1ccc(S(=O)(=O)Nc2ccccc2C(=O)O)cc1[N+](=O)[O-] | 19% [at 30.8 µM] (inactive) |  |
| CCCCNc1ccc2c3c(cccc13)C(=O)N(CCCC)C2=O |  | 20 µM (active) |
| CCn1c(C(=O)N2CCc3ccccc3C2)cc2sccc21 | 39.8% (inactive) |  |
| Cc1ccc(C(=O)OCC(=O)c2ccc(CC(=O)N3CCOCC3)s2)c(C)c1 | 13.7% (inactive) |  |
| O=C(O)COc1ccccc1/C=N/Nc1ccc(S(=O)(=O)Nc2ccc(Cl)cc2)cc1[N+](=O)[O-] | 17.2% [at 30.8 µM] (inactive) |  |
| O=C(NNc1cc(Br)c(O)c(Br)c1)c1ccccc1 | 11.6% [at 30.8 µM] (inactive) |  |
| O=C(CSc1nnc(SCc2ccc(Cl)cc2)s1)N/N=C/c1ccc(C(=O)O)cc1 | 25.6% (inactive) |  |
| COc1ccc(-c2nc(C)ncc2-c2ccccc2)c(O)c1 | -4.43% [at 30.8 µM] (inactive) |  |
| CCc1ccc([C@@H]2CC=C(C(=O)O)[C@H](c3ccc(Cl)cc3)N2S(=O)(=O)c2ccc(C)cc2)cc1 | 4.76% [at 30.8 µM] (inactive) |  |
| CCOC(=O)c1c(NC(=O)c2ccc(S(=O)(=O)N(C)CC3CCCO3)cc2)sc2c1CCN(C)C2 (stereo not given) | -82.7% (inactive) |  |
| C[C@@H]1CCCCCCCCC(=O)OCCN1C(=O)OC(C)(C)C | -1.14% (inactive) |  |
| CC1=C(C(=O)OC2CCCCCC2)C(c2c(Cl)cccc2Cl)CC(=O)N1 (stereo not given) | -0.0238% (inactive) |  |
| COc1ccccc1-n1c(C)c(C(=O)O)c2cc(OC)c3ccccc3c21 | 22.3% (inactive) |  |
| COc1ccc(N2C(=O)CSC2c2cccc(F)c2)c(OC)c1 (stereo not given) | 1.09% [at 30.8 µM] (inactive) |  |
| O=C(c1ccccc1)c1ccc(O)cc1O | 6.44% [at 30.8 µM] (inactive) |  |
| Cn1c(=O)c(C(=O)NNC(=O)c2ccccc2Br)c(O)c2ccccc21 | 8.96% [at 30.8 µM] (inactive) |  |
| CCCN1C(=O)S/C(=C/c2ccc(N3CCOCC3)o2)C1=O | 11.8% (inactive) |  |

| SMILES | activation | Potency |
| --- | --- | --- |
| CCN=C1S/C(=C\c2ccc(-c3cccc(C(=O)O)c3)o2)C(=O)N1CC | 9.27% (inactive) |  |
| CC(OC(=O)CC1CCCCC1)C(=O)Nc1ccc(S(N)(=O)=O)cc1 (stereo not given) | 15.8% [at 30.8 µM] (inactive) |  |
| Cc1cc(C)nc(SCC(=O)c2ccc(Cl)cc2)n1 | 8.82% (inactive) |  |
| Cc1nnc(SCc2ccccc2CSc2nnc(C)s2)s1 | 27.4% (inactive) |  |
| CCCCC[C@@H]1C=C(C(=O)O)[C@H](c2ccc(Cl)c(Cl)c2)N1S(=O)(=O)c1ccc(C)cc1 | -27.1% (inactive) |  |
| CC(C(=O)Nc1ccc(O)c(C(=O)O)c1)N1C(=O)/C(=C/c2cccs2)SC1=S (stereo not given) | 1.45% (inactive) |  |
| CC1=CC(C)(C)N2C(=O)C(=Nc3ccc(O)cc3)c3cccc1c32 | 40.6% (inactive) |  |
| Cc1ccc(C2CC2/C(=N/O)c2ccc(F)cc2)cc1 (stereo not given) | 6.98% (inactive) |  |
| CC(C)(C)NC(=O)COC(=O)c1c2c(nc3ccccc13)CCC2 | 16.3% [at 30.8 µM] (inactive) |  |
| COc1ccccc1CNC(=O)C1(C)CCN1Cc1ccc(OC(F)(F)F)cc1 (stereo not given) | -17.5% (inactive) |  |
| Nc1nc2c(ncn2[C@@H]2O[C@H](CNS(=O)(=O)N3CCCC3)[C@@H](O)[C@H]2O)c(=O)[nH]1 | 4.55% (inactive) |  |
| Cc1ccc(-c2nn(-c3ccccc3)cc2C=C2SC(=S)N(CCS(=O)(=O)O)C2=O)cc1 | 28% [at 30.8 µM] (inactive) |  |
| Cc1ncc(CO)c2c1Oc1nc(-c3ccccc3F)nc(SCC(=O)N(C)c3ccccc3)c1C2 | 16.8% (inactive) |  |
| Cc1cc(C(C)(C)C)cc(C)c1COC(=O)c1cccnc1 | -20.8% (inactive) |  |
| O=C1CCC([N+](=O)[O-])C(c2cccc3ccccc23)N1 (stereo not given) | 45.7% [at 30.8 µM] (inactive) |  |
| S=c1[nH]nc(-c2cc(-c3ccccc3)n[nH]2)n1/N=C/c1ccc(Cl)c(Cl)c1 | 18.4% [at 30.8 µM] (inactive) |  |
| Nc1ccc(-c2c3ccc(=O)cc-3oc3cc(O)ccc23)cc1C(=O)O |  | 50.1 µM (active) |
| Cc1cc2oc(=O)cc(CN3CCCC3)c2cc1Cl | 28.8% [at 30.8 µM] (inactive) |  |
| COc1ccc(N(CC(=O)NC2CCCCCCC2)S(=O)(=O)c2c(C)nn(C)c2C)cc1 | 10.9% (inactive) |  |
| Cc1cc(/C=C2\SC(=S)NC2=O)cc(C)c1O | -0.418% (inactive) |  |
